# Rab9 prom act = qHTS Assay for Rab9 Promoter Activators. Huh7 Rab9 promoter-luciferase reporter, luminescence, 24 h. Potency, µM (series often up to 9.22 µM), inactives show top-dose activation, negative = inhibition, most hits filed as activators. 320,000 compounds, 2.8% hits. AID 485297, 2010; also: % of control where 0% means no effect; nearly all actives have a fitted effect of over 60% in size
#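 Using Huh7 cells stably transfected with Rab9 promoter–luciferase, compounds were incubated 24 h at 37 °C, 5% CO2; luciferase luminescence was read 10 min after reagent addition.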
# NPC1 promoter act = qHTS Assay for NPC1 Promoter Activators. Huh7 NPC1 promoter luciferase reporter, 24 h. Potency, µM (titrated, usually from 9.22 µM), for inactives: at the top dose activation, most hits filed as activators. 320,000 compounds, 2.4% hits; also: % of control where 0% means no effect; nearly all actives have a fitted effect of over 60% in size
#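 Stable NPC1-promoter luciferase Huh7 line; cpd (DMSO) 24 h, 37 °C, 5% CO2; Amplite luciferase reagent 10 min RT; luminescence readout. qHTS format.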
# SMN2 splice enh = qHTS Assay for Enhancers of SMN2 Splice Variant Expression | AID 1458, 2008 | 210,000 compounds, 2.8% hits | Potency, µM (doses to about 46.1 µM), inactives show top-dose activity change, positive = activation, usual class: activators | HEK293 SMN2-luciferase splicing reporter, luminescence, 30-36 h; also: % of control where 0% means no effect; nearly all actives have a fitted effect of over 55% in size
#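 HEK293 cells carry an SMN2 […]–luciferase reporter in which exon 7 inclusion puts luciferase in frame. Cells were plated 10-12 h before compound addition, then incubated 30-36 h at 37C. ONE-Glo luminescence was read; sodium butyrate at 4.5 mM final served as control.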
# ELG1 genotox = qHTS screen for small molecules that induce genotoxicity in human embryonic kidney (HEK293T) cells expressing luciferase-tagged ELG1; AID 504466, 2011; 330,000 compounds, 1.3% hits; HEK293T ELG1-luciferase reporter, luminescence, 16 h; Potency, µM (series often up to 46 µM), for inactives: at the top dose activity change, positive = activation, actives largely listed as activators; also: % of control where 0% means no effect; nearly all actives have a fitted effect of over 60% in size
#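 DMSO vehicle served as control against compound-treated ELG1-luciferase HEK293T cells; exposure lasted 16 hr at 37 °C and 5% CO2, followed by ONE-Glo luminescence detection after 30 min.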
# FLuc counter = qHTS profiling assay for firefly luciferase inhibitor/activator using purifed enzyme and Km concentrations of substrates (counterscreen for miR-21 project) | purified FLuc, Km substrates, luminescence inhibition | Potency, µM (titrated, usually from 57.5 µM), inactives show at the top dose activity change, negative = inhibition, hits mostly inhibitors | 360,000 compounds, 6.9% hits | AID 588342, 2011;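 also: plate controls were vehicle for no effect and reference inhibitor for full effect; nearly all actives have a fitted effect of over 55% in size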
# Target sequence (P08659 whole entry, looked up): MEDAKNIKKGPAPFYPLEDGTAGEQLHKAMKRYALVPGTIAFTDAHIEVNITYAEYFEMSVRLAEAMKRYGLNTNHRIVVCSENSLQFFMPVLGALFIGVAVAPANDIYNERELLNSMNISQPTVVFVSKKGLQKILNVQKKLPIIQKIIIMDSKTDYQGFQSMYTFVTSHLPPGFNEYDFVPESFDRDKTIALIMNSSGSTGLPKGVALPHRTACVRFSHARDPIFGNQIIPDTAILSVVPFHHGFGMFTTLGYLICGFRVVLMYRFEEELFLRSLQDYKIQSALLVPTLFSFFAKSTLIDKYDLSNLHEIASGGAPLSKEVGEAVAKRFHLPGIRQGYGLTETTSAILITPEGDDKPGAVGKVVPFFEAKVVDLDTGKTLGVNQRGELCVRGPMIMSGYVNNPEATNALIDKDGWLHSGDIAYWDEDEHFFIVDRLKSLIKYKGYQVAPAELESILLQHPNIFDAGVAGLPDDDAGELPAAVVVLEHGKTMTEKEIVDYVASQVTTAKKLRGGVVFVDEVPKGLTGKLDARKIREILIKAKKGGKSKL
#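 Purified P. pyralis luciferase, 10 nM final, with Km-level 10 uM D-luciferin and 10 uM ATP in 50 mM Tris acetate pH 7.5, 10 mM Mg acetate, 0.01% Tween-20, 0.05% BSA; 6-point qHTS titration about 60 µM downward; luminescence read.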
# * = called active by the depositor; u = inconclusive; x = no result shown; ! = not confirmed by another sample. An excerpt weighted towards active compounds, which were near 7.5% of everything screened. Calls follow the shape of the dose curve; as a rule, active = well fitted curve in the direction sought with a large enough effect; inconclusive = small, poorly fitted or top-dose-only effect, or another doubt; inactive = no such curve, though single readings can be large; an effect the other way counts as inactive or inconclusive. Potency is read from the fitted curve at half-maximal effect.
SMILES,Rab9 prom act,NPC1 promoter act,SMN2 splice enh,ELG1 genotox,FLuc counter
CN(C(=O)c1ccco1)c1nnc(-c2ccc(F)cc2)s1,3.2µM*,2.2µM*,x,u,6.7µM*
COc1cc(NC(=O)CCS(=O)(=O)c2ccc3nc(C)sc3c2)cc(OC)c1OC,0%,-1%,x,3%,5%
Cc1ccc(C(=O)Nc2nnc(S(=O)(=O)N3CCOCC3)s2)cc1,u,4%,x,0%,-23%
Cc1ccccc1NC(=O)CSc1nnc(NC(=O)c2ccco2)s1,10%,1%,x,8%,27µM*
O=C(Nc1ccc(Cl)cc1)NC1CCCCC1,2.5µM*,1.1µM*,11µM*,20%,u
O=C(NCCc1ccccc1)C(=O)NCC1OCCN1S(=O)(=O)c1ccc([N+](=O)[O-])cc1 (configuration not stated),14%,3%,-24%,-5%,-3%
COc1ccc(Nc2n[nH]c(C)c2[N+](=O)[O-])cc1,3.5µM*,22%,29%,u,u
O=C(Nc1nccs1)C1=COCCO1,x,x,x,7%,x
CCOC(=O)C1(Cc2cccc(OC)c2)CCN(C2CCOCC2)CC1,u,u,x,u,3µM*
Cc1ccc(C(=O)O/N=C(\N)c2nonc2N)cc1,11%,3%,18%,u,0.48µM*
CCc1ccc(C(=O)N/N=C/c2cccc3ccccc23)nc1,30%,25%,u,u,5.4µM*
COc1ccc(C(=O)Nc2cccc(C(C)=O)c2)c(OC)c1OC,23%,20%,-3%,u,12µM*
COCCNC(=O)CN1N=C(c2ccc(OC)cc2)CCC1=O,7%,2%,x,-2%,1%
COc1ccc(Cl)cc1NC(=O)NNC(=O)c1ccccn1,-1%,-4%,x,-5%,-9%
COC(=O)c1sc2nc3c(cc2c1N)COC(C)(C)C3,3.5µM*,2.8µM*,9%,8.2µM*,11µM*
Cc1ccnc(NC(=O)C2COc3ccccc3O2)c1 (configuration not stated),3.5µM*,2.8µM*,u,u,9.5µM*
Cc1ccc(Cn2ccc(NC(=O)c3cc(-c4ccccc4)on3)n2)cc1,-4%,-5%,-1%,3%,6%
Cc1cc(NCCCN2CCOCC2)n2ncc(-c3ccc(Cl)cc3)c2n1,u,u,24%,u,17µM*
CCN(CC)S(=O)(=O)c1cc(NC(=O)COC(=O)Cn2cnc3ccccc32)ccc1C,-11%,-5%,3%,2%,0%
CCS(=O)(=O)Nc1cc(-c2nc3cccnc3s2)ccc1C,24%,3.5µM*,11µM*,2.9µM*,9.5µM*
Cc1ccn2cc(CCNC(=O)CC(C)(C)C)nc2c1,1%,-1%,11%,4%,3%
CCC(=O)Nc1ccc(F)c(Cl)c1,0%,0%,-14%,0%,0%
CC(=O)N1CC=CC1(C)C(=O)NCC1CC1 (configuration not stated),x,x,11µM*,x,x
FC(F)(F)c1cccc(Nc2nc(N3CCOCC3)nc(N3CCOCC3)n2)c1,1%,-1%,x,6%,6%
Cc1ccc(-c2cc(C(=O)Nc3cc(C)ccc3O)no2)cc1,u,u,x,9%,u
SMILES,Rab9 prom act,NPC1 promoter act,SMN2 splice enh,ELG1 genotox,FLuc counter
COc1cccc(NC(=O)CSc2nnc(-c3cccs3)n2C)c1,-5%,-1%,-9%,-13%,-1%
Cc1cnn(C(=S)NCc2ccc(Cl)cc2)c1,1%,-1%,-25%,-5%,-13%
Cc1cccc(/N=C/c2sc3ccccc3c2O)n1,u,21%,x,4.6µM*,0.48µM*
Cc1cc(C)n(C(=O)c2cc3c(s2)CCCC3)n1,8%,18%,8%,2%,24µM*
Clc1ccc(C(c2ccccc2)c2c[nH]c3ccccc23)s1 (configuration not stated),x,x,x,x,1%
Cc1cccc(C(=O)Nc2nc3c(s2)CCCC3)c1,x,x,x,x,1.3µM*
CCOC(=O)C(C)Sc1ccc2nnc(CCNS(=O)(=O)c3ccc(C)cc3)n2n1 (configuration not stated),-6%,1%,-18%,0%,0%
Cc1cc2[nH]c(=O)cc(-c3ccccc3)n2n1,u,u,x,u,9.5µM*
O=C(CSc1ccc(Cl)cc1)Nc1cccc(-c2nnc(-c3ccco3)o2)c1,u,u,u,15%,0%
CC(C)c1ccc(/C=C/c2ccc(=O)n(C)n2)cc1,1.8µM*,2.2µM*,11µM*,10µM*,4.8µM*
CCOc1ccc2[nH]c(=O)c(CN(Cc3ccco3)C(=O)c3ccc(Br)cc3)cc2c1,-6%,-12%,9%,1%,5%
NC(=O)C1CCN(C(=O)c2cc(-c3ccc(Cl)cc3)nc3ccccc23)CC1,x,x,x,-6%,x
O=c1cc(-c2ccc(O)cc2)oc2c1ccc1ccccc12,11%,4%,x,u,-12%
COc1ccc(OC)c(NC(=O)c2cnn(-c3ccccc3)c2C)c1,7%,16%,x,-3%,u
O=C(Nc1ccccc1C(=O)N/N=C/c1ccc(F)cc1)c1ccccc1Br,7%,7%,-5%,-1%,6µM*
COc1ccc(NC(=O)CSc2nnc(Cn3cnc([N+](=O)[O-])n3)n2C)cc1,-4%,-1%,-5%,0%,6%
O=C(NCc1ccc(F)cc1)C1CCCN(S(=O)(=O)c2cccc3nonc23)C1 (configuration not stated),0%,2%,x,-3%,1%
COc1ccc(CCNC(=O)COC(=O)c2cc3ccccc3oc2=O)cc1OC,x,x,x,-1%,x
CCn1ccnc1CN(C)C(=O)c1cc(COc2ccccc2SC)on1,2.8µM*,u,x,u,12µM*
C/C(=N/NC(=O)c1ccc(Br)o1)c1ccncc1,-2%,2%,6%,1%,u
COc1cccc(CN(C)C(=O)c2ccc(OCC(=O)Nc3cccc(C(F)(F)F)c3)c(OC)c2)c1,-31%,-26%,x,-8%,3%
COc1cc(C=C2C(=O)c3ccccc3C2=O)cc(OC)c1,2%,-3%,x,1%,-15%
O=C(O)c1cccc(N/N=C/c2cn(-c3ccccc3)nc2-c2cccs2)c1,2µM*,3.5µM*,14µM*,u,1.3µM*
CCN1C(=S)SC(=O)C1=C1C=C(C)N(CCO)C(C)=C1,1.4µM*,1.3µM*,-17%,5.2µM*,7.6µM*
NNCCc1ccccc1,14µM*!,15%,4%,16%,u
Cc1[nH]c2ccccc2c1-c1csc(N)n1,1%,-5%,x,2%,0%
